Source: PubChem BioAssay (EPA / NIEHS)
“And” between values parts separate entries of the source, which are not always exact repeats. Equal entries are not always repeated. Inconclusive results are not listed. Some compounds were tested as several samples or in several runs, with calls that do not always agree. The source made the active and inactive calls. The calls were made as follows: active = hit-call score of the fitted dose curve at least 0.9, where 1 is the maximum; inconclusive = response in the unintended direction; inactive = score below 0.9.

Key:
[1] = ATG_XTT_Cytotoxicity: Cytotoxicity Assessment in the Attagene TRANS-FACTORIAL HepG2 Assay (AID 2283584)
How it was run: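 HepG2 human liver cells, transiently transfected with multiple GAL4-UAS reporter units, were dosed and read at 24 h by XTT as cell number. Loss of signal was fitted relative to DMSO negative control baseline.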

[2] = TOX21_p53_BLA_p2_viability: Viability Assessment in the Tox21 HCT-116 p53 Agonism Beta-lactamase Assay, Phase 2 (AID 2283591);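 also: compound exposure lasted 16 h at 37 °C; actives lower the ATP signal meaning cytotoxicity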
How it was run: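 HCT-116 p53-bla cells (4000/well) rested 5 h at 37C, then received compounds in DMSO (217-fold dilution) for 16 h at 37C, 5% CO2. After the CCF4 read, CellTiter-Glo was added; ATP luminescence was read after 30 min at room temperature.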

[3] = target: Cellular tumor antigen p53 (Homo sapiens) (UniProt P04637); assay: TOX21_p53_BLA_p2_ratio: Tox21 HCT-116 p53 Agonism Beta-lactamase Assay, Ratio, Phase 2 (AID 2283592)
How it was run: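 Ratio endpoint: beta-lactamase cleavage of CCF4-AM, blue (460 nm) over green (530 nm). HCT116 reporter line; 16 h treatment, 37C; substrate 2 h RT.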

[4] = TOX21_p53_BLA_p3_viability: Viability Assessment in the Tox21 HCT-116 p53 Agonism Beta-lactamase Assay, Phase 3 (AID 2283593);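 also: cells exposed to compound for 16 h before reading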
How it was run: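 HCT-116 cells (4000/well) rested 5 h at 37C, then got DMSO compounds by pin tool (217-fold dilution) for 16 h at 37C, 5% CO2. After the bla read, CellTiter-Glo was added and luminescence read at 30 min, room temperature.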

[5] = target: Cellular tumor antigen p53 (Homo sapiens) (UniProt P04637); assay: TOX21_p53_BLA_p3_ratio: Tox21 HCT-116 p53 Agonism Beta-lactamase Assay, Ratio, Phase 3 (AID 2283596)
How it was run: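 Cells were seeded at 4000/well, rested 5 h at 37C, then dosed with DMSO compound solutions (217-fold dilution) for 16 h. CCF4-AM substrate was loaded for 2 h at room temperature, and the 460/530 nm emission ratio was fitted for gain of signal versus DMSO.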

[6] = target: Cellular tumor antigen p53 (Homo sapiens) (UniProt P04637); assay: TOX21_p53_BLA_p5_ratio: Tox21 HCT-116 p53 Agonism Beta-lactamase Assay, Ratio, Phase 5 (AID 2283599)
How it was run: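 HCT-116 cells carrying a p53-inducible beta-lactamase reporter were seeded at 4000 cells/well and dosed after 5 h with compound in DMSO (217-fold dilution). After 16 h at 37C, CCF4-AM substrate was added for 2 h, and the 460/530 nm emission ratio was scored as gain-of-signal versus DMSO.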

[7] = TOX21_p53_BLA_p5_viability: Viability Assessment in the Tox21 HCT-116 p53 Agonism Beta-lactamase Assay, Phase 5 (AID 2283600)
How it was run: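 Luciferase-coupled ATP quantitation of cells treated for 16 h (37C, 5% CO2) with test chemicals delivered in DMSO via a 217-fold dilution; 4000 cells/well; reagent incubated 30 min at room temperature before luminescence reading.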

[8] = TOX21_p53_BLA_p4_viability: Viability Assessment in the Tox21 HCT-116 p53 Agonism Beta-lactamase Assay, Phase 4 (AID 2283597);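 also: hits lower the luminescence signal meaning cytotoxicity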
How it was run: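 Cytotoxicity was inferred from loss of CellTiter-Glo luminescence. HCT116 cells had been dosed with compounds after 5 h plating, incubated 16 h at 37C and 5% CO2, and exposed to the CCF4-AM substrate for 2 h.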

[9] = target: Cellular tumor antigen p53 (Homo sapiens) (UniProt P04637); assay: TOX21_p53_BLA_p4_ratio: Tox21 HCT-116 p53 Agonism Beta-lactamase Assay, Ratio, Phase 4 (AID 2283601)
How it was run: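 HCT116 cells carrying an inducible beta-lactamase reporter were plated at 4000 cells/well, rested 5 h, then exposed to compounds in DMSO (217-fold dilution) for 16 h at 37C. CCF4-AM substrate was loaded 2 h at room temperature; 460/530 nm emission ratio scored gain-of-signal versus DMSO.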

Measured: AC50

Chain of Cellular tumor antigen p53 (Homo sapiens) (P04637 whole entry, looked up): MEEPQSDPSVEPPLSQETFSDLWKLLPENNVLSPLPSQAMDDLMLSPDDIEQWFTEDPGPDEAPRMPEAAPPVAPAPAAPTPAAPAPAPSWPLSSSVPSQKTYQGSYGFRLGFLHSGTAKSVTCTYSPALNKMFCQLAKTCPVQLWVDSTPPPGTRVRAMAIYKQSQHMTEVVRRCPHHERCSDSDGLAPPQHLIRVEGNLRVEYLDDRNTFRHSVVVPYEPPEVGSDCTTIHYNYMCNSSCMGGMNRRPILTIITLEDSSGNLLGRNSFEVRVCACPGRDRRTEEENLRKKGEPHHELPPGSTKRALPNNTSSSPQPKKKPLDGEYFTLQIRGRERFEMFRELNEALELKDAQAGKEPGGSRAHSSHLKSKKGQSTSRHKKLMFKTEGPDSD

CC[Si](OC(C)=O)(OC(C)=O)OC(C)=O
not listed: [8] | [9]
inactive: all other assays above

CCCCCCCCCCN
inactive: all assays above

NC(=O)NC1NC(=O)NC1=O (stereo not given)
not listed: [8]
inactive: all other assays above

CCCc1c(OCCCOc2ccc(OCC(=O)O)cc2)ccc(C(C)=O)c1O
inactive: [1] | [4] | [5]
active: [2] 57 µM | [3] 63.8 µM | [8] 46.1 µM | [6] 66.6 µM | [7] 65.8 µM | [9] 69.2 µM

CC(=O)OCc1ccc2c(c1)OCO2
not listed: [8]
inactive: all other assays above

NCCCCCCN
inactive: all assays above

O=C(Oc1ccccc1)c1ccc(O)cc1
not listed: [8]
inactive: all other assays above

CC1(C)CCC(C)(C)c2cc(C(=O)Nc3ccc(C(=O)O)cc3)ccc21
active: [2] 28.1 µM | [3] 61.2 µM | [4] 46.1 µM | [5] 72.4 µM | [8] 32.5 µM | [6] 46.2 µM | [7] 39.5 µM | [9] 46.9 µM
inactive: [1]

O=c1[nH]c(=O)n([C@H]2CCCO2)cc1F
inactive: all assays above

O=[N+]([O-])c1cc(C(F)(F)F)ccc1Cl
not listed: [6]
inactive: all other assays above

C[Si](O[Si](C)(C)C)O[Si](C)(C)C
not listed: [8]
inactive: all other assays above

CCN(CC)c1ccc2c(-c3ccccc3C(=O)O)c3ccc(=[N+](CC)CC)cc-3oc2c1
not listed: [8]
inactive: all other assays above

CC(C)(C#N)c1cc(Cn2cncn2)cc(C(C)(C)C#N)c1
inactive: all assays above

CC(=O)C(=O)O
inactive: all assays above

O=C(O)Cc1cccc2ccccc12
inactive: all assays above

O=c1[nH]nnc2ccccc12
inactive: all assays above

COC(=O)Cc1cccc2ccccc12
inactive: all assays above

BrC1CCC(Br)C(Br)CCC(Br)C(Br)CCC1Br (stereo not given)
inactive: [1] | [4] | [6] | [7]
active: [2] 18.1 µM and 18.2 µM | [3] 53.1 µM and 45.9 µM | [4] 15.1 µM | [5] 65.6 µM and 38.4 µM | [8] 40.1 µM and 19.6 µM | [9] 63.7 µM and 50.3 µM
